# Assay results reported in PubChem BioAssay AID485350 (ICCB-Longwood Screening Facility, Harvard Medical School, 2010).
# About 95 (0.1%) of roughly 84,000 compounds were called active. Rule as the data show it: active = inhibition above about 25% (passing the limit was not always enough); inactive = the rest. Shown is part of a subset that was picked to be rich in actives.
# System: BasE (2,3-dihydroxybenzoate-AMP ligase), Acinetobacter baumannii ATCC 17978
# Assay: BasE siderophore enzyme inhibitors, primary screen, biochemical, Acinetobacter baumannii ATCC 17978, fluorescence polarization (AID 485350);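 also: 0% = negative plate control signal and 100% = positive plate control signal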
# Conditions: purified BasE, fluorescence polarization binding displacement; hits give high values; concentration not given here
row,Compound,inhibition
1,CC(C)CN(CC(C)C)C(=O)C1CCN(S(=O)(=O)c2cccc3nsnc23)CC1,-0.22% (inactive)
2,O=C(CSc1ncnc2c1nnn2Cc1ccc(F)cc1)NC1CCCC1,-1.58% (inactive)
3,OCC1OC(Oc2ccc3cc(Br)ccc3c2)C(O)C(O)C1O (configuration not stated),-1.6% (inactive)
4,Cc1cc(/C=N/N2C(=O)c3ccccc3C2=O)cc(C)c1O,0.22% (inactive)
5,CCCc1nnc(SCC(=O)N2CCCc3ccccc32)n1CC,-5.47% (inactive)
6,O=C(OCC(=O)N1CCOCC1)c1ccc(Cl)cc1,0.53% (inactive)
7,O=C(O)c1cccnc1SCc1cc(=O)n2cc(Br)ccc2n1,1.25% (inactive)
8,Cc1ccccc1Nc1nc(N)nc(CNCc2ccccc2)n1,5.66% (inactive)
9,CCCN(CCC)Cc1ccc(CNc2nc(-c3ccc(OC)cc3)no2)o1,-0.49% (inactive)
10,CNC(=O)c1ccc(N2CCOc3ccc(Cl)cc32)s1,-0.32% (inactive)
11,COc1ccc(-n2c(-c3ccc(Cl)cc3)cnc2SCc2nccn2C)cc1,-1.16% (inactive)
12,Nc1ccccc1C(=O)NCC1CCCO1 (configuration not stated),-4.47% (inactive)
13,CCOc1ccc(-n2cc(C(=O)N3CCN(c4ccccc4OC)CC3)c3cc(OC)c(OC)cc3c2=O)cc1,0.29% (inactive)
14,O=C(O)CN1CCN(C(c2ccccc2)c2ccccc2)CC1,1.06% (inactive)
15,COc1ccc(S(=O)(=O)N(C)CC(=O)N2CCCC2)cc1,-1.85% (inactive)
16,COC(=O)C1=CN(C(C)C)C=C(C(=O)OC)C1c1cccs1,-11.7% (inactive)
17,Cc1cccc(C(=O)NCC(=O)NN)c1,0.12% (inactive)
18,C/C(=N/NC(=O)CCc1ccccc1)C1CC1,2.92% (inactive)
19,O=C(Nc1ccncc1)OCCc1ccccn1,4.83% (inactive)
20,OC(CN1CCCCC1)CN1c2ccccc2Sc2ccccc21 (configuration not stated),-0.28% (inactive)
21,CCOC(=O)c1sc(=NC(C)=O)n(C)c1C,-1.69% (inactive)
22,COc1ccc(OCCNS(=O)(=O)Cc2ccccc2)cc1,3.47% (inactive)
23,Cn1c(=O)c2c(SC/C(O)=C(\C#N)c3nc4ccccc4[nH]3)nc(C(C)(C)C)nc2n(C)c1=O,0.74% (inactive)
24,C=CCN1C(=O)S/C(=C\c2ccc(OCC(=O)OC)cc2)C1=O,0.73% (inactive)
25,O=C(Cn1c(=O)oc2ccccc21)NCc1ccccc1,-2.65% (inactive)

row,Compound,inhibition
1,CC(Oc1ccc(F)cc1)C(=O)O (configuration not stated),-0.06% (inactive)
2,Nn1c(SCC2CCCCO2)nnc1-c1ccncc1 (configuration not stated),1.26% (inactive)
3,COC(=O)CCC1(C(=O)O)CCOC(C)(C)C1 (configuration not stated),0.97% (inactive)
4,O=C(CSc1nc2cc3c(cc2c(=O)n1Cc1ccc2c(c1)OCO2)OCO3)NCCc1ccccc1,0.07% (inactive)
5,Cc1nn(CCC#N)c2nc(-c3ccc(F)cc3)cc(C(=O)O)c12,0.45% (inactive)
6,COc1cccc(-c2noc(COC(=O)c3ccccc3-c3ccccc3C#N)n2)c1,1.11% (inactive)
7,COCC(C)NC(=O)Nc1c[nH]c2ccccc12 (configuration not stated),-1.24% (inactive)
8,CN(C(=S)NCc1ccccc1)C1CCCCC1,1.12% (inactive)
9,CCOC(=O)CSc1ncnc2sc3c(c12)CCC3,-0.59% (inactive)
10,CCOCCCn1c(CC(N)=O)n[nH]c1=S,0.4% (inactive)
11,NC(=O)CSc1nnc(SCCOc2ccccc2)s1,0.35% (inactive)
12,CC(=O)NCCC(=O)Nc1nccs1,-1.55% (inactive)
13,COc1ccccc1OCCCn1cc(/C=C2/C(=N)N3C=CSC3=NC2=O)c2ccccc21,2.49% (inactive)
14,CCc1c(C)c(C#N)c2nc3ccccc3n2c1N1CCN(Cc2cc(Cl)ccc2OC)CC1,0.68% (inactive)
15,Cc1cc(C)n(C(=O)N2c3ccccc3Sc3ccccc32)n1,2.13% (inactive)
16,CCCCn1c(N)c(N(C(=O)c2ccc(Cl)c(Cl)c2)C2CCCC2)c(=O)[nH]c1=O,2.21% (inactive)
17,Cc1ccsc1C(=O)OCc1nc2sc3c(c2c(=O)[nH]1)CCCC3,-0.18% (inactive)
18,CCOC(=O)Cn1c(=O)c(=O)n(C)c2c1c(C)nn2-c1ccccc1,-0.65% (inactive)
19,Cc1ccc(S(=O)(=O)NC(c2ccccc2)c2nnc(-c3ccccc3)o2)cc1 (configuration not stated),-0.19% (inactive)
20,CCC(CO)n1c(SCC(=O)Nc2ccc(C)c(C)c2)nc2cc(OC)c(OC)cc2c1=O (configuration not stated),1.28% (inactive)
21,Cc1nc(SCC(=O)NC(C)(C#N)C2CC2)c2c(C)c(C)sc2n1 (configuration not stated),-0.09% (inactive)
22,Cc1c(CCC(C)C)c(NCCN2CCOCC2)n2c(nc3ccccc32)c1C#N,2.4% (inactive)
23,CC1CN(CC(=O)Nc2ccccc2C(C)C)CC(C)O1 (configuration not stated),-1.49% (inactive)
24,O=C1CCC2(C(=O)OCCCn3c(=O)[nH]c4ccccc43)Sc3ccccc3N12 (configuration not stated),1.34% (inactive)
25,Cc1cc(N2CCN(C)CC2)nc2ccc(NC(=O)NC3CCCC3)cc12,-2.82% (inactive)

row,Compound,inhibition
1,COc1ccc(-c2noc(C3CCN(C(=O)OC(C)(C)C)CC3)c2C(=O)O)cc1,1.39% (inactive)
2,Cc1occc1C(=O)Nc1cccc(-c2nn[nH]n2)c1,1.61% (inactive)
3,FC(F)Oc1ccc(-c2csc(=Nc3cccnc3)n2C2CC2)cc1,3.62% (inactive)
4,Cc1cc(C)n(-c2ccc(Cl)c(C(=O)OCC(=O)NCc3ccco3)n2)n1,1.59% (inactive)
5,CCc1c(C)nc2n(c1=O)C(CS(=O)(=O)c1ccc3ccccc3c1)CS2 (configuration not stated),2.08% (inactive)
6,CCOC(=O)c1c(-c2ccco2)csc1NC(=O)COC(=O)Cn1[nH]c(=O)c2ccccc2c1=O,3.28% (inactive)
7,O=C(c1cc(Cl)c(O)c(Cl)c1)N1CCc2ccccc2C1,3% (inactive)
8,Cc1ccc2cc(C#N)c(NCCNC(=O)Nc3ccccc3C)nc2c1,4.18% (inactive)
9,C=CCN(S(=O)(=O)c1ccc(Cl)cc1)S(=O)(=O)c1ccccc1OC,5.47% (inactive)
10,N#CCSc1[nH]c(=O)c(-c2nc(-c3ccccc3)cs2)cc1C#N,1.84% (inactive)
11,CCN1C(=O)/C(=C/N(C(C)=O)c2ccccc2)OC1=S,1.08% (inactive)
12,NNC(=O)c1ccc(COc2ccccc2)o1,-1.29% (inactive)
13,Cc1ccccc1Nc1nc(N)nc(Cn2cc(Br)ccc2=O)n1,2.02% (inactive)
14,COc1ccc(CNn2cnnc2SCc2ccc(F)cc2)cc1OC,-1.54% (inactive)
15,CCN(C(=O)COc1ccc(Cl)cc1C)c1ccccc1,0.83% (inactive)
16,COc1ccccc1NC(=O)c1ccc(N2CC3CC(C2)c2cccc(=O)n2C3)c(NC(=O)c2cccnc2)c1 (configuration not stated),-1.5% (inactive)
17,CN(C)S(=O)(=O)c1ccc(C(=O)OCC(=O)N2CCCCC2)cc1,0.92% (inactive)
18,CCC(CC)=NNC(=O)c1cc(-c2ccccc2)n[nH]1,0.72% (inactive)
19,Cc1noc(/C=C/N2CCOCC2)c1S(=O)(=O)N(C)CCc1ccc(Cl)cc1,3.54% (inactive)
20,CC1CN(C(=O)COC(=O)c2cccc3ccccc23)CC(C)O1 (configuration not stated),1.48% (inactive)
21,COc1ccc(C)cc1NC(=O)C(OC(=O)c1ccc(Br)o1)c1ccccc1 (configuration not stated),-0.6% (inactive)
22,CCN(Cc1ccc2c(c1)OCCO2)C(=O)c1ccc(-n2cccn2)cc1,-0.56% (inactive)
23,CCSc1nnc(CNc2ccc(F)cc2)n1-c1ccc(C)cc1,1.16% (inactive)
24,O=C(CCC1CC(=O)OC1c1ccccc1)Nc1nccs1 (configuration not stated),0.54% (inactive)
25,C/C(=N\NC(=O)NC1CCCCC1)c1ccc(OC(F)F)cc1OC(F)F,1.32% (inactive)

row,Compound,inhibition
1,CCNC(=O)c1ccc(OCc2c(C)noc2C)c(OC)c1,-0.55% (inactive)
2,Cc1nc2c(cnn2C(C)C)c(C)c1CCC(=O)OC(C)C(=O)Nc1ccc(C(N)=O)cc1 (configuration not stated),-3.6% (inactive)
3,O=C(N/N=C/c1cccnc1)c1ccc(CN2CCOCC2)cc1,1.66% (inactive)
4,O=C1Cc2ccccc2C(=O)N1Cc1ccccn1,4.89% (inactive)
5,C(=N\n1cnnc1)/c1ccc(OC2OCCOC2Oc2ccc(/C=N/n3cnnc3)cc2)cc1 (configuration not stated),1.12% (inactive)
6,Cc1ccc(S(=O)(=O)N(C)CC(=O)O)cc1,0.19% (inactive)
7,O=C(NCCSc1ncc(-c2ccccc2)[nH]1)c1ccco1,-0.84% (inactive)
8,c1ccc(-n2nnnc2Sc2nnc3n2CCCCC3)cc1,-0.02% (inactive)
9,COc1ccc(-n2cc3c(c(C#N)c2=N)CC(C)(C)CC3=O)c(OC)c1,-12.9% (inactive)
10,O=C1Nc2ccccc2OC1CC(=O)N1CCN(Cc2ccc3c(c2)OCO3)CC1 (configuration not stated),-0.54% (inactive)
11,CCn1cnc2c(=O)oc3ccc(S(=O)(=O)N4CCN(c5cc(Cl)ccc5C)CC4)cc3c21,2.98% (inactive)
12,CN(CC(=O)Nc1ccccc1Cl)Cn1nc(-c2ccco2)oc1=S,1.44% (inactive)
13,CCN(Cc1ccccc1)C(=O)c1cccc(N2C(=O)CCC2=O)c1,1.51% (inactive)
14,CCOC(=O)c1c(C)oc2ncnc(N(C)Cc3ccccc3)c12,1.14% (inactive)
15,O=C(CCNC(=O)NC12CC3CC(CC(C3)C1)C2)Nc1ccc(-n2cnnn2)cc1,2.05% (inactive)
16,CC1CN(C(=O)Cn2nc(-c3cccc(-n4cccc4)c3)oc2=O)CC(C)O1 (configuration not stated),-1.31% (inactive)
17,C=CCN(CC=C)C(=O)CSc1nnc2c3ccccc3n(C)c2n1,4.82% (inactive)
18,Cc1oc(-c2cccc(Cl)c2)nc1CN1CCCC(C(=O)N2CCN(c3cccc(Cl)c3)CC2)C1 (configuration not stated),-0.15% (inactive)
19,COC(=O)c1cc(S(=O)(=O)N(CCCN2CCOCC2)C2CCN(C)CC2)cn1C,-0.33% (inactive)
20,Cc1ccc(Nc2nc(N)nc(CSc3nc4c(n3-c3ccccc3)CCCC4)n2)cc1,-1.36% (inactive)
21,Cc1cc(C(=O)OCC(=O)c2cc(C)n(-c3ccc(Cl)cc3)c2C)no1,1.57% (inactive)
22,C=CCn1c(CCSCc2ccc(OC)cc2)n[nH]c1=S,-0.73% (inactive)
